Screens from PubChem.
Hits are enriched below; roughly 1.1% of the tested compounds scored in any of these assays.
MOR-DOR ag-1 – OPRM1-OPRD1 heterodimerization agonism | cells, luminescence | activation, % at 9.3 µM | 0.3% of 340,000 active | AID 504326;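 further: 0% = vehicle-treated cells and 100% = reference agonist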
Target sequence (P35372 whole entry, looked up): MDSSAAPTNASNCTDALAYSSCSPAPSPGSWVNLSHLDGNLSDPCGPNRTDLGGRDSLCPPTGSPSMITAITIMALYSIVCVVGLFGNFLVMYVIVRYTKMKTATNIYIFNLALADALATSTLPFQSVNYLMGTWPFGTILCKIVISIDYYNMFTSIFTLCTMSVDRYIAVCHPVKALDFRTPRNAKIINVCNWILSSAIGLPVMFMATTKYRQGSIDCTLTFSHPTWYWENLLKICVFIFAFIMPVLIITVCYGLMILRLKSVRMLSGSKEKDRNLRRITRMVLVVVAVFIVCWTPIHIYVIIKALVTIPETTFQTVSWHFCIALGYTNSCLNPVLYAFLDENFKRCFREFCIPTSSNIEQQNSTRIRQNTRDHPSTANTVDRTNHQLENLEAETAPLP
Target sequence (P41143 whole entry, looked up): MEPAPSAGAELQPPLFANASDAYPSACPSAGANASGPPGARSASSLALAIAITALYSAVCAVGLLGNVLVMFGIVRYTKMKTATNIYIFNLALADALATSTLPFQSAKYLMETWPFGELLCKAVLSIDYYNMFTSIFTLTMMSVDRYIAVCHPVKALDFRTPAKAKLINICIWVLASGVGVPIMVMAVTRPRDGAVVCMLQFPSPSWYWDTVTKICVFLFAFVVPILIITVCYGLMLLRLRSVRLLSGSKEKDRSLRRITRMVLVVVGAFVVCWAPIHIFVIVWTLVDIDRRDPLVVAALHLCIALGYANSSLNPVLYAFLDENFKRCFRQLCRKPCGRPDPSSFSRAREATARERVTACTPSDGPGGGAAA
OPRM1-OPRD1 inv – mu-delta opioid heterodimer inverse agonism | cell-based MOR-DOR heterodimer luminescence | inhibition, % at 9.3 µM | 0.21% of 340,000 active | AID 504357; in the data active means inhibition above about 22%, passing the limit was not always enough;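 further: 0% = cells with DMSO and 100% = wells without cells with DMSO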
HTR5A ag – activates human HTR5A in OPRM1-OPRD1 agonist counter-screen | 0.61% of 340,000 active | AID 504692 | HTR5A agonist assay, luminescence, cell-based | activation, % at 9.3 µM; in the data active means activation mostly above about 9.5%, no sharp cut-off; inactive means mostly below about 7.6%;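 further: 0% = cells with vehicle only and 100% = reference agonist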
HTR5A inv ag – HTR5A inverse agonism, opioid heterodimer counter-screen; P47898; AID 504634; 0.083% of 340,000 active; inhibition, % at 9.3 µM; HTR5A cell line, luminescence; in the data active means inhibition mostly above about 23%, no sharp cut-off; inactive means mostly below about 18%;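 further: 0% = cells with DMSO and 100% = no-cell wells with DMSO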
MOR-DOR ag-2 – promotes OPRM1-OPRD1 heterodimerization in HTR5A counter-screen | shares compounds with HTR5A ag | U2OS counter-screen cells, complementation luminescence, 3 h | activation, % at 9.3 µM | 13% of 800 active | AID 504913
HTR5A ag conf – confirmation of human HTR5A agonists; activation, % at 9.3 µM; AID 504915; HTR5A agonist cell assay, luminescence; shares compounds with HTR5A ag; 17% of 800 active; in the data active means activation above about 17%;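 further: 0% = cells with vehicle only and 100% = full reference agonist response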
Active calls of the source: *; . = not tested or not shown; ! = repeats disagree. Unless noted, no stated cut-off is given here; in the data, active means activation above about 18%; inactive means the rest.

SMILES | MOR-DOR ag-1 | OPRM1-OPRD1 inv | HTR5A ag | HTR5A inv ag | MOR-DOR ag-2 | HTR5A ag conf
CCc1ccc(-n2c(C)cc(/C=N/NC(=O)OC)c2C)cc1 | 1 | -9 | -4 | 10 | . | .
NC(=O)c1ccc(NC(=O)COC(=O)c2c[nH]c3ccccc23)cc1 | 0 | -2 | 18* | -54 | 17 | -3
O=C(Nc1ccc(N2CCN(C(=O)c3cccs3)CC2)cc1)c1ccc(Br)o1 | 0 | 0 | 16* | -41 | 5 | 0
COc1ccc(NC(=O)COc2ccc(N(C)S(=O)(=O)c3ccc(Cl)cc3)cc2)cc1OC | 2 | -9 | -5 | 12 | . | .
CC1Cc2ccccc2N1C(=O)COC(=O)c1c2c(nc3ccccc13)CCCCC2 (stereo unspecified) | 6 | -29 | 22* | -91 | 12 | 4
Cc1cccc(OCCCC(=O)NNC(=O)CCN2CCN(c3ccccc3)CC2)c1 | 0 | 2 | -1 | 3 | . | .
CCc1ccc(CCC(=O)Nc2ncc(Cc3ccccc3Cl)s2)o1 | 3 | -18 | 17* | -59 | 22* | 12
CC(C)c1ccc(NC(=S)NC2CCCCCC2)cc1 | 4 | -20 | 16* | -43 | 27* | 4
Cc1ccc(C(=O)N/C(=C\c2cccs2)C(=O)NCCc2c[nH]c3ccccc23)cc1C | -3 | 16 | 19* | -44 | 2 | 38*
COc1ccc(C)cc1NC(=O)CN1CCN(S(=O)(=O)c2ccc(Cl)cc2)CC1 | -3 | 11 | 2 | 10 | . | .
O=C(CCl)N1N=C(c2ccco2)CC1c1cccs1 (stereo unspecified) | 0 | -1 | 0 | 8 | . | .
CCN(CC)CCNC(=O)c1ccc(NC(=O)COc2ccc3c(c2)CCC3)cc1 | -2 | 8 | 17* | -41 | 3 | 7
COc1ccc(CNC(=O)c2ccc3nccnc3c2)cc1 | -2 | 10 | 19* | -49 | 1 | -1
CCOC(=O)c1c(NC(=O)c2ccccc2Cl)sc2c1CCc1ccccc1-2 | 2 | -8 | 1 | 12 | . | .
COC(=O)CC(NC(=S)NC(=O)c1ccccc1)c1ccc(Br)cc1 (stereo unspecified) | 2 | -12 | -4 | 13 | . | .
C/C(=N\NC(=O)CNc1cccc(C)c1)c1ccc(Br)s1 | 0 | 2 | 25* | -131 | 3 | 34*
COc1ccc(N(CC(=O)NC(C)(C)C)C(=O)CCC(=O)Nc2nccs2)c(OC)c1 | -4 | 18 | -2 | 6 | . | .
CCCCn1c(=N)n(CC(O)COc2ccccc2)c2ccccc21 (stereo unspecified) | 1 | -3 | 1 | -30 | . | .
CCOC(=O)c1ccc(NC(=S)NC2CCCC2)cc1 | -1 | 5 | 15* | 12 | 4 | 4
CC1CC1C(=O)OCC(=O)Nc1ccc(S(=O)(=O)N2CCOCC2)cc1 (stereo unspecified) | -3 | 12 | -5 | 13 | . | .
O=S(=O)(c1cccc(NC(=S)N2CCN(c3cccc(Cl)c3)CC2)c1)C(F)F | 13 | -92 | 15* | -43 | 31* | 2
C=CCOc1ccc(/C=C/C(=O)OCc2csc(CC(=O)Nc3ccccc3C)n2)cc1 | 4 | -16 | 20* | -50 | 33* | 7
COc1ccc(C)c2sc(N(CCN(C)C)C(=O)/C=C/c3cccs3)nc12 | 7 | -36 | 16* | -66 | 10 | 18*
CCOC(=O)c1sc(NNC(=O)c2ccc(F)cc2)nc1C | 3 | -14 | 16* | -3 | 0 | -2
O=C1C2ON(c3ccccc3)C(c3ccncc3)C2C(=O)N1c1ccc(N2CCOCC2)cc1 (stereo unspecified) | -1 | 4 | 20* | -56 | -2 | -5
SMILES | MOR-DOR ag-1 | OPRM1-OPRD1 inv | HTR5A ag | HTR5A inv ag | MOR-DOR ag-2 | HTR5A ag conf
O=C(NCc1ccccc1)c1ccc(F)c(F)c1 | 0 | 0 | 14* | -36 | 0 | -2
Cc1ccc(OCc2cc(C(=O)N3CCN(C)C[C@@H]3c3ccccc3)no2)cc1C | -2 | 9 | -1 | 2 | . | .
Cc1ccc(C)c(C(=O)c2ccccc2NC(=O)c2ccccn2)c1 | 3 | -15 | 2 | -8 | . | .
COc1ccccc1NC(=O)CN1CCN(c2ccc(Cl)cc2)CC1 | 1 | -5 | -4 | 10 | . | .
COC(=O)c1ccc(Cn2cc(Cl)cn2)cc1 | -2 | 11 | 24* | -64 | 3 | 1
O=S(=O)(NC(=NC1CCCCC1)c1ccccc1)c1ccccc1 | -2 | 8 | 4 | 1 | . | .
CC(=O)Nc1ccc2c(c1)C(=O)c1cccc(C(=O)O)c1-2 | -3 | 14 | 0 | -1 | . | .
O=S(=O)(c1cccc(F)c1)N1CCN(c2nc(-c3cccnc3)nc3ccccc23)CC1 | -1 | 3 | -5 | 13 | . | .
COc1ccc(NC(=O)COc2cccc3c2OC(C)(C)C3)cc1OC | 0 | 1 | 26* | -67 | 1 | 29*
Cc1cccc2c1N(CCCOc1ccccc1)C(=O)C2=O | -5 | 26 | -3 | -23 | . | .
CCn1c(N2CCN(C(=O)NC3CCCCC3)CC2)nc2ccccc21 | -1 | 3 | 24* | -47 | 16 | 2
CC(=O)Nc1ccc(S(=O)(=O)NCCc2c[nH]c3ccc(C)cc23)cc1 | 0 | 1 | 27* | -100 | 60* | 2
CC1Cc2ccccc2N1C(=O)COC(=O)c1n[nH]c(=O)c2ccccc12 (stereo unspecified) | -2 | 7 | 40* | -97 | 6 | 1
CC(=O)Nc1sc2c(c1C(c1ccccn1)N1CCCC1)CCCC2 (stereo unspecified) | -2 | 10 | -5 | 12 | . | .
Cc1ccc(C(=O)NNC(=O)CSc2nnc(C(C)C)n2C)cc1 | 2 | -17 | 0 | 1 | . | .
Cc1c(N=C/C=C2\N(C)c3ccccc3C2(C)C)c(=O)n(-c2ccccc2)n1C | -2 | 10 | 48* | -125 | 2 | 32*
Cc1ccc(C2=NN(C(=O)CCl)C(c3cccs3)C2)o1 (stereo unspecified) | 9 | -48 | 16* | -41 | 21* | 17*
CCc1ccc(NC(=O)CCC(=O)Nc2nnc(C(C)C)s2)cc1 | -2 | 9 | 1 | -2 | . | .
C/C(=N/NS(=O)(=O)c1ccc(C)c(C)c1)c1c[nH]c2ccccc12 | -4 | 13 | 2 | 5 | . | .
Cc1nc(N/N=C\c2ccc3c(c2)OCO3)sc1C | 2 | -8 | 0 | 8 | . | .
COc1cc(OC)c(C2SCCN2S(=O)(=O)c2ccc(F)cc2)cc1OC (stereo unspecified) | -1 | 4 | -1 | -36 | . | .
CCN1CCN(C(=O)CN2C(=O)c3ccccc3S2(=O)=O)CC1 | -1 | 6 | 2 | 4 | . | .
COc1ccc(C(=O)N/C(=C\c2cccc3ccccc23)C(=O)NCCc2c[nH]c3ccccc23)cc1OC | -2 | 10 | 19* | -47 | 0 | -1
